Measurements reported in the supplement of paper PMC3342239.
Where a name gives a salt, the structure may show the parent alone.

The compounds below were run on Saccharomyces cerevisiae (assay: fraction of cells in G1 phase (DNA content, flow cytometry); higher = more cells with unreplicated DNA (G1 delay)). Details: temperature: 30 C; YPD; BY4741 PDR5+ SNQ2+; drug added to: actively dividing cells; 4.33 h.
Protocol: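 S. cerevisiae cultures in YPD at 30°C were treated with each drug of the Enzo FDA-approved library at 20 µg/ml (final µM given per drug). Cells were fixed after 6–7 h (S1) or 6 h (S2), or after 4.33 h for BY4741 (S3), then stained with SYTOX Green. %G1 is the Dean-Jett-Fox G1 peak area divided by the G1+G2/M peak areas, written as a fraction and averaged over at least two independent experiments. DMSO reference: mean ~0.49; >0.60 is called High G1 and <0.3876 Low G1. Scale: lower means mitotic delay.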

SMILES	fraction of cells in G1 phase
CCOC(=O)C1=C(COCCN)NC(C)=C(C(=O)OC)C1c1ccccc1Cl (stereo not given) [Amlodipine] (48.9134 µM)	0.481
C[C@]12CCC(=O)C=C1C=C[C@@H]1[C@@H]2CC[C@@]2(C)[C@H]1CC[C@@]21CCC(=O)O1 [Canrenone] (58.7429 µM)	0.453
COC(=O)[C@H](c1ccccc1Cl)N1CCc2sccc2C1 [Clopidogrel sulfate] (62.1449 µM)	0.459

Same assay, conditions: temperature: 30 C; YPD; JTY2953 pdr5 snq2 (sensitized); drug added to: actively dividing cells; 6 h

SMILES	fraction of cells in G1 phase
CCOC(=O)C1=C(COCCN)NC(C)=C(C(=O)OC)C1c1ccccc1Cl (stereo not given) [Amlodipine] (48.9134 µM)	0.673
C[C@]12CCC(=O)C=C1C=C[C@@H]1[C@@H]2CC[C@@]2(C)[C@H]1CC[C@@]21CCC(=O)O1 [Canrenone] (58.7429 µM)	0.649
CSc1ccc2c(c1)N(CCC1CCCCN1C)c1ccccc1S2 (stereo not given) [Thioridazine HCl] (53.969 µM)	0.469
COC(=O)[C@H](c1ccccc1Cl)N1CCc2sccc2C1 [Clopidogrel sulfate] (62.1449 µM)	0.719
c1ccc(-c2ccc(C(c3ccccc3)n3ccnc3)cc2)cc1 (stereo not given) [Bifonazole] (64.4325 µM)	0.474

Same assay, conditions: temperature: 30 C; YPD; JTY2953 pdr5 snq2 (sensitized); drug added to: cultures diluted from stationary phase; 6-7 h

SMILES	fraction of cells in G1 phase
CC(C)(C#N)c1cc(Cn2cncn2)cc(C(C)(C)C#N)c1 [Anastrozole] (68.1723 µM)	0.518
CCCCCN(C)CCC(O)(P(=O)(O)O)P(=O)(O)O [Ibandronate] (62.65 µM)	0.474
CCOC(=O)C1=C(COCCN)NC(C)=C(C(=O)OC)C1c1ccccc1Cl (stereo not given) [Amlodipine] (48.9134 µM)	0.768
O=C(CCCN1CCC(O)(c2cccc(C(F)(F)F)c2)CC1)c1ccc(F)cc1 [Trifluperidol 2HCl] (48.8487 µM)	0.563
C[C@]12CCC(=O)C=C1C=C[C@@H]1[C@@H]2CC[C@@]2(C)[C@H]1CC[C@@]21CCC(=O)O1 [Canrenone] (58.7429 µM)	0.612
COc1ccc2c(c1)c(CC(=O)OCC(=O)O)c(C)n2C(=O)c1ccc(Cl)cc1 [Acemetacin] (48.0961 µM)	0.489
NC(N)=Nc1nc(CSCC/C(N)=N/S(N)(=O)=O)cs1 [Famotidine] (59.2687 µM)	0.499
C[C@]12C=CC(=O)C=C1CC[C@@H]1[C@@H]2C(=O)C[C@@]2(C)[C@H]1CC[C@]2(O)C(=O)CO [Prednisone] (55.7976 µM)	0.496
C[C@](N)(Cc1ccc(O)c(O)c1)C(=O)O [Methyldopa] (94.6883 µM)	0.412
CCN1CCC[C@H]1CNC(=O)c1cc(S(N)(=O)=O)ccc1OC [Sulpiride s (-)] (58.5768 µM)	0.482
C#C[C@]1(O)CC[C@H]2[C@@H]3CCC4=CC(=O)CC[C@@H]4[C@H]3CC[C@@]21CC [Levonorgestrel] (64.009 µM)	0.509
CCOC(=O)OC(C)OC1=C(C(=O)Nc2ccccn2)N(C)S(=O)(=O)c2ccccc21 (stereo not given) [Ampiroxicam] (44.6957 µM)	0.5
CSc1ccc2c(c1)N(CCC1CCCCN1C)c1ccccc1S2 (stereo not given) [Thioridazine HCl] (53.969 µM)	0.729
COC(=O)Nc1nc2cc(C(=O)c3ccccc3)ccc2[nH]1 [Mebendazol] (67.7277 µM)	0.352
CC[C@H]1OC(=O)[C@H](C)[C@@H](O[C@H]2C[C@@](C)(OC)[C@@H](O)[C@H](C)O2)[C@H](C)[C@@H](O[C@@H]2O[C@H](C)C[C@H](N(C)C)[C@H]2O)[C@](C)(O)C[C@@H](C)CN(C)[C@H](C)[C@@H](O)[C@]1(C)O [Azithromycin] (26.7021 µM)	0.471
NC12CC3CC(CC(C3)C1)C2 [Amantadine HCl] (106.553 µM)	0.505

SMILES	fraction of cells in G1 phase
CN/C(=N\c1ccc(C2=NNC(=O)CC2C)cc1)NC#N (stereo not given) [Siguazodan] (70.3425 µM)	0.493
C=C1C[C@H]2[C@@H]3C=C(C)C4=CC(=O)CC[C@]4(C)[C@H]3CC[C@]2(C)[C@@]1(OC(C)=O)C(C)=O [Melengestrol acetate] (50.4374 µM)	0.569
C[N+](C)(C)CCOC(=O)CCC(=O)OCC[N+](C)(C)C [Succinylcholine] (68.8691 µM)	0.467
O=C(CCNNC(=O)c1ccncc1)NCc1ccccc1 [Nialamide] (67.0359 µM)	0.512
CC[N+](CC)(CC)CCOc1cccc(OCC[N+](CC)(CC)CC)c1OCC[N+](CC)(CC)CC [Gallamine triethiodide] (39.1519 µM)	0.516
O=c1[nH]c(=O)n([C@H]2C[C@H](O)[C@@H](CO)O2)cc1I [Idoxuridine] (56.4808 µM)	0.515
O=C(NC(Cc1cc(=O)[nH]c2ccccc12)C(=O)O)c1ccc(Cl)cc1 (stereo not given) [Rebamipide] (53.9381 µM)	0.473
COC(=O)[C@@H]1[C@H]2C[C@H]3c4[nH]c5ccccc5c4CCN3C[C@@H]2CC[C@@H]1O [Yohimbine HCl] (51.164 µM)	0.524
COC(=O)[C@H](c1ccccc1Cl)N1CCc2sccc2C1 [Clopidogrel sulfate] (62.1449 µM)	0.642
C1COC(NC(C2CC2)C2CC2)=N1 [Rilmenidine hemifumarate] (110.956 µM)	0.483
CCOC(=O)[N-]c1c[n+](N2CCOCC2)no1 [Molsidomine] (82.564 µM)	0.543
CCc1ccc(CCOc2ccc(CC3SC(=O)NC3=O)cc2)nc1 (stereo not given) [Pioglitazone] (56.1093 µM)	0.477
O=C1CN2Cc3c(ccc(Cl)c3Cl)N=C2N1 [Anagrelide] (78.0967 µM)	0.469
COc1ccc(C(=O)NCc2cccnc2)cc1C(=O)NCc1cccnc1 [Picotamide] (53.1323 µM)	0.459
Cc1c(Cl)cccc1Nc1ccccc1C(=O)O [Tolfenamic acid] (76.4204 µM)	0.53
c1ccc(-c2ccc(C(c3ccccc3)n3ccnc3)cc2)cc1 (stereo not given) [Bifonazole] (64.4325 µM)	0.758
